Records with an inconclusive call do not appear. Where a call stands in place of a potency, no number is given. The source made the active and inactive calls. Calls follow the shape of the dose curve; as a rule, active = well fitted cell-killing curve with a large enough effect in the repeat runs; inconclusive = weak or mixed curves, or effect the other way; inactive = no such curve, though single readings can be large or run the other way.

The nature of one experiment: qHTS assay to identify small molecule antagonists of the glucocorticoid receptor (GR) signaling pathway - cell viability counter screen (AID 720693). Also: nearly all actives have a fitted effect of over 55% in size. As to conditions: GR-bla HeLa viability, CellTiter-Glo luminescence, 18 h, with 5 nM dexamethasone present; series mostly up to 58.5 µM. (qHTS replaces the single test concentration by a dilution series.)
Take `COc1ccc2c(c1)c1c3n2CCN(C)C3=NCC1`: the compound was called inactive. Turning to `O=C(O)CNC(=O)CNC(=O)CNC(=O)CSC(=O)c1ccccc1`, the outcome was inactive. Same read-out and setting: the result for `OCC(O)CN1CCN(c2ccccc2)CC1` (configuration not stated) reads “inactive”. Same read-out and setting: the result for `NCC1(Cc2noc(=O)[nH]2)CCCCC1` reads “inactive”. On the same count and under the same terms, the result for `OCCN1CCOCC1` reads “inactive”.

`Cc1ccnc(N)c1`: the result was inactive. Consider `CCCCOC(=O)[C@H](C)O`, for which the result was inactive.

Consider `COC(=O)CCCCC(=O)O`, for which the call was inactive.

Turning to `C=C(C)[C@@H]1CC=C(C)C(=O)C1`, the call was inactive. Still for that read-out and setting: as for `C=CCN1C[C@H](C(=O)N(CCCN(C)C)C(=O)NCC)C[C@@H]2c3cccc4[nH]cc(c34)C[C@H]21`, the entry is “inactive”. The same measure, in the same setting: as for `COC(=O)c1ccccc1C(=O)O`, the entry is “inactive”; as for `C=C(C)[C@@H]1CC=C(C)CC1`, “inactive”; as for `c1ccc(-c2nn[nH]n2)cc1`, “inactive”. On the same count and under the same terms, as for `N[C@@H](Cc1ccc(O)cc1)C(=O)O`, the entry is “inactive”; as for `OCC1(CO)COCOC1`, “inactive”. For the compound `C=CCSSCCC`, the compound was classed as inactive.

Consider `COc1cc2c(cc1OC)C(=O)C(CC1CCN(Cc3ccccc3)CC1)C2` (configuration not stated), for which the compound was called inactive.

Consider `CC(C)c1ccc(C=O)cc1`, for which the call was inactive. On the same count and under the same terms, the result for `O=C(O)CONC(=O)c1ccccc1` reads “inactive”; that for `CCCCCCCCCCCCCBr`, “inactive”; that for `c1ccc2cnccc2c1`, “inactive”. Still for that read-out and setting: the result for `Cn1c(=O)c2[nH]c(Br)nc2n(C)c1=O` reads “inactive”; that for `CCCC(=O)OCCC(C)CCC=C(C)C` (configuration not stated), “inactive”. `C=C(C)c1cccc(C(C)(C)N=C=O)c1`: the call was inactive. As for `O=C[O][Al]([O]C=O)[O]C=O`, the result was inactive. On the same count and under the same terms, as for `CN1CCOC(c2ccccc2)c2ccccc2C1` (configuration not stated), the entry is “inactive”.

A further experiment in a line: qHTS assay for identifying genotoxic compounds that show differential cytotoxicity against isogenic chicken DT40 cell lines with known DNA damage response pathways - wild type cell line (AID 743012). Also: nearly all actives have a fitted effect of over 60% in size. As to conditions: DT40 wild type chicken cells viability, CellTiter-Glo, 40 h; series mostly up to 68.4 µM. The method, boiled down:
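Using parental DT40 (300 cells/well), compounds delivered in DMSO incubate 40 h at 37 C/5% CO2. CellTiter-Glo reagent then stands 30 min at room temperature, and luminescence gives cell viability.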
Regarding `Cc1ccc(C)c([N+](=O)[O-])c1`, the Potency result is “inactive”. On the same count and under the same terms, as for `CCC(C)C(C)=O` (configuration not stated), the entry is “inactive”; as for `O=C(NCN1CCOCC1)c1cnccn1`, “inactive”.

Consider `O=Cc1ccccc1Cl`, for which the Potency entry was “inactive”. Same read-out and setting: as for `CC(=O)CC(=O)OC(C)(C)C`, the entry is “inactive”; as for `CC1CC(=O)CC(C)(C)C1` (configuration not stated), “inactive”. On the same count and under the same terms, as for `O=C(Cl)c1ccccc1[N+](=O)[O-]`, the entry is “inactive”.

The nature of a further experiment: qHTS assay for identifying genotoxic compounds that show differential cytotoxicity against isogenic chicken DT40 cell lines with known DNA damage response pathways - Rev3 mutant cell line (AID 743014). Also: nearly all actives have a fitted effect of over 55% in size. Also: potency is read from the fitted curve at half-maximal effect. As to conditions: chicken DT40 Rev3-/- viability, CellTiter-Glo, 40 h; series mostly up to 68.4 µM.
For the compound `Cc1ccc(C)c([N+](=O)[O-])c1`, the Potency entry was “inactive”.

As to `NCC1(Cc2noc(=O)[nH]2)CCCCC1`, the Potency entry was “inactive”.

Turning to `OCCN1CCOCC1`, the Potency result is “inactive”. On the same count and under the same terms, the result for `CCC(C)C(C)=O` (configuration not stated) reads “inactive”. Same read-out and setting: the result for `Cc1ccnc(N)c1` reads 48.6 µM (active). With `O=C(NCN1CCOCC1)c1cnccn1`, the Potency result is “inactive”. Still for that read-out and setting: the result for `COC(=O)CCCCC(=O)O` reads “inactive”; that for `C=C(C)[C@@H]1CC=C(C)C(=O)C1`, “inactive”. Still for that read-out and setting: as for `C=CCN1C[C@H](C(=O)N(CCCN(C)C)C(=O)NCC)C[C@@H]2c3cccc4[nH]cc(c34)C[C@H]21`, the entry is “inactive”; as for `COC(=O)c1ccccc1C(=O)O`, “inactive”. Same read-out and setting: as for `C=C(C)[C@@H]1CC=C(C)CC1`, the figure is 68.6 µM (active). Regarding `OCC1(CO)COCOC1`, the Potency result was “inactive”. Still for that read-out and setting: the result for `CC(C)c1ccc(C=O)cc1` reads “inactive”; that for `CC(=O)CC(=O)OC(C)(C)C`, “inactive”; that for `O=C(O)CONC(=O)c1ccccc1`, “inactive”. On the same count and under the same terms, as for `CCCCCCCCCCCCCBr`, the figure is 54.3 µM (active); as for `c1ccc2cnccc2c1`, 30.6 µM (active); as for `O=C(Cl)c1ccccc1[N+](=O)[O-]`, “inactive”. Still for that read-out and setting: as for `Cn1c(=O)c2[nH]c(Br)nc2n(C)c1=O`, the entry is “inactive”.

Source of the values: PubChem BioAssay (Tox21).
